High-throughput results deposited in PubChem BioAssay by National Center for Advancing Translational Sciences (NCATS).
Shown are actives, neighbours in structure and some others; about 19% of the full set was active somewhere.
IL1B secr inh = inflammasome signaling inhibition, IL-1 beta readout | THP-1 LPS/ATP IL-1B secretion, AlphaLISA, 16 h; stronger effect = lower value | activity change, % at 57.5 µM | 360,000 tested, 4.7% active | AID 743279; in the data active = activity change below about -50%; inconclusive = mostly about -30% to -49%
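THP-1 cells pretreated 1 hr with compounds (up to 57.5 uM final), then stimulated with LPS (250 ng/mL final) plus ATP (1.25 mM final); secreted IL-1B measured by AlphaLISA after 16 hr, decreased signal indicating inhibition.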
HT1080-NT tox = kills 2HG-producing HT-1080-NT fibrosarcoma cells; Potency, µM (series often up to 46.1 µM), without a hit: at the top dose activity, negative = less viability, usual class: cytotoxic; AID 686970; HT-1080-NT fibrosarcoma viability, CellTiter-Glo ATP luminescence, 48 h; 360,000 tested, 1.6% active;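 also: NT is the 2HG producing partner of a matched IDH1 knockdown line; potency is read from the fitted curve at half-maximal effect; 0% = DMSO-treated cells and -100% = media-only wells without cells; nearly all actives have a fitted effect of over 55% in size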
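750 cells/well, RPMI + 5% FBS; 2 h settle, compound pin-transfer, 48 h at 37 degrees C. CellTiter-Glo 10 min RT, luminescence. Normalized to DMSO and media-only wells.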
HT1080 IDH1KD tx = HT-1080 IDH1 knockdown cell toxicity (counter line) | 360,000 tested, 2% active | AID 686971 | HT-1080 IDH1 knockdown viability, ATP luminescence, 48 h | Potency, µM (top dose mostly 46.1 µM), for the others: at the top dose activity, negative = toxicity, actives largely listed as cytotoxic;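 also: potency is read from the fitted curve at half-maximal effect; 0% = DMSO wells and -100% = cell-free medium wells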
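Viability of IDH1-knockdown HT-1080 fibrosarcoma cells was assessed by CellTiter-Glo after 48 h at 37 °C with titrated compound; concentration-effect curves were classified by fit quality and response size.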
TDP1 cell noCPT = qHTS for Inhibitors of human tyrosyl-DNA phosphodiesterase 1 (TDP1): qHTS in cells in absence of CPT. DT40 Tdp1-/- hTDP1 cells, no CPT, ATP luminescence, 48 h. Potency, µM (doses to about 46.2 µM), without a hit: at the top dose activity change, negative = growth inhibition, most hits filed as inhibitors. 420,000 tested, 15% active; also: potency is read from the fitted curve at half-maximal effect; nearly all actives have a fitted effect of over 55% in size
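Stably hTDP1-transfected Tdp1-null chicken DT40 cells were treated with library compounds minus camptothecin and grown for at least 48 hr at 37 °C, after which cellular ATP was quantified by luminescence.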
DT40 TDP1 CPT = DT40-hTDP1 cell growth loss with CPT. Potency, µM (series often up to 46.2 µM), inactives show at the highest dose activity change, negative = growth inhibition, most hits filed as inhibitors. 420,000 tested, 12% active. chicken DT40 Tdp1-/-;hTDP1 cells + 20 nM CPT, ATP luminescence, 48 h; also: potency is read from the fitted curve at half-maximal effect; nearly all actives have a fitted effect of over 55% in size
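Chicken DT40 Tdp1-/- cells stably complemented with human TDP1 were seeded at 400 cells/well in medium containing 20 nM camptothecin, exposed to pin-transferred compounds, and grown at 37 °C for at least 48 hr. Viability was read as ATP luminescence.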
* = called active by the depositor; ? = inconclusive; . = no result shown; [ ] = another dose, or the depositor's remark. Unless noted, calls follow the shape of the dose curve; as a rule, active = well fitted curve in the direction sought with a large enough effect; inconclusive = small, poorly fitted or top-dose-only effect, or another doubt; inactive = no such curve, though single readings can be large; an effect the other way counts as inactive or inconclusive. Unless noted, % is scaled to controls: 0 for no effect and ±100 for the full control effect.

SMILES | IL1B secr inh | HT1080-NT tox | HT1080 IDH1KD tx | TDP1 cell noCPT | DT40 TDP1 CPT
CCCS(=O)(=O)c1c(S(=O)(=O)CCC)c2ccc(C(N)=O)cn2c1C(=O)c1ccc(OC)cc1 | 23.4 | -2.6% | -19.8% | -25.0% | 12.0%
Cc1cccc(NC(=S)NCCSc2ccc(Cl)cc2)c1 | -105.2* | -22.4% | ? | -27.2% | -2.7%
O=C1CCc2cc(S(=O)(=O)NCCC(=O)N3CCN(c4cccc(Cl)c4)CC3)ccc2N1 | 1.5 | ? | ? | 10.3µM* | 25.9µM*
CC(C)CCn1c(CN2CCN(Cc3ccccc3)CC2)nc2c1c(=O)n(C)c(=O)n2C | -0.1 | -0.6% | -1.3% | 16.4µM* | ?
COc1ccc2c(C)cc(N3CCCCCC3)nc2c1 | -67.2* | -8.7% | -22.7% | ? | ?
NNc1nc(-c2ccccc2)c2ccccc2n1 | 93.1 | -23.0% | -11.7% | -2.8% | 4.3%
CC(=O)N1CCCc2cc(S(=O)(=O)NCc3ccc(C)cc3)ccc21 | 8.6 | 2.0% | -13.4% | 13µM* | ?
CCCc1ccc(Oc2cn[nH]c2-c2ccc(O)c(C)c2O)cc1 | -64.0* | ? | ? | ? | 18.4µM*
O=[N+]([O-])c1cc2c(cc1CN1CCN(CCOCCO)CC1)OCO2 | 7.8 | 3.6% | -5.6% | -15.2% | ?
COc1cc(CCC(=O)Nc2ccc(C)c(S(=O)(=O)N3CCCCCC3)c2)cc(OC)c1OC | 3.4 | -3.9% | ? | 7.31µM* | 10.3µM*
CCOCCCNC(=O)c1cc(Cl)c(NC(=O)C2=C(C)OCCS2)cc1OC | -18.2 | 0.2% | -0.5% | 11.6µM* | ?
COc1ccc2nc(NC(=O)c3cccc(OCc4c(C)noc4C)c3)sc2c1 | -25.9 | ? | ? | 2.91µM* | 3.26µM*
Cc1ccc(F)cc1NC(=O)CCNC(=O)c1ccc([N+](=O)[O-])cc1 | -74.1* | 2.7% | 5.6% | ? | -22.9%
Cc1ccc(NC(=O)CC(=O)c2ccccc2)cc1C | -12.3 | 9.1% | -9.2% | ? | ?
CCCCc1nc2ccccc2c(N)c1CCC (tested in a mixture with another compound) | -96.6* | ? | ? | 18.4µM* | ?
Cc1ccccc1NC(=O)CSc1cn(CC(=O)N(C(C)C)C(C)C)c2ccccc12 | . | . | . | 14.6µM* | ?
CC(C)N1CC2(CC(c3ccccc3F)=NO2)CN1C(=O)c1ccco1 (centres undefined) | 14.1 | 13.7% | 9.3% | -8.9% | -2.2%
CC1(C)CC(=O)C2=C(C1)OC(N)=C(C#N)C2Cc1ccccc1 (centres undefined) | -1.9 | 12.9% | 4.6% | -4.4% | -3.9%
Cc1cc(C(=O)c2ccc3ccccc3c2)c(C)o1 | 19.3 | 20.2% | 18.2% | ? | -28.3%
Cc1cc(C(=O)COC(=O)CC2Sc3ccccc3NC2=O)c(C)n1-c1ccc2c(c1)OCO2 (centres undefined) | 25.8 | -6.2% | -16.8% | ? | ?
O=C(Nc1cccc(F)c1)NC1(C(=O)N2CCOCC2)CCCCC1 | -11.5 | 22.6% | 14.5% | -1.2% | -6.1%
COC(=O)c1c(NC(=O)COc2ccc(Cl)cc2)sc2c1CC(C)(C)NC2(C)C | -97.0* | 2.1% | -9.7% | 3.66µM* | 2.91µM*
CC1=C(c2ccc(C(C)C)cc2)S(=O)(=O)NC1=NCc1ccc(Cl)cc1 | . | . | . | -28.9% | ?
C/C(=N\Nc1cc(Cl)nc(C)n1)c1ccc(C)cc1 | 0.0 | ? | -27.7% | ? | -29.0%
COc1cc(C(=O)N2CCC(C(=O)Nc3cccc(C(C)=O)c3)CC2)cc(OC)c1OC | -6.2 | 1.4% | -0.3% | ? | ?
Cc1cc(C)c2c(=O)n(CC(=O)Nc3ccc(Cl)cc3)sc2n1 | -9.5 | -18.5% | ? | 2.59µM* | 4.11µM*
CCNC(=O)C1(C)CCCN(CC(=O)c2ccccc2OC)C1 (centres undefined) | 8.4 | 17.5% | ? | 1.5% | -21.2%
CC(CNC(=O)CCS(=O)(=O)c1ccc2c(c1)NC(=O)CO2)c1ccccc1 (centres undefined) | 17.1 | -0.2% | -0.5% | 2.0% | -14.4%
O=C(CN1CCC(c2nc3ccccc3s2)CC1)NCc1cccs1 | -21.9 | 10µM* | ? | 18.4µM* | ?
